Measured values taken from PubChem BioAssay (NCI).
Compounds without any hit were thinned out: in the full panel of roughly 83,000, 20% have a hit.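 48-hour exposure, single concentration, 96-well plates; percent growth endpoint where 0 means no net growth. Active: below 10.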 Unmarked numbers belong to inactive results. Active and inactive are the calls of the source.

What was measured:
Experiment in all cases: NCI-60 one-dose screen, 48 h (100 = growth as untreated, 0 = no growth, -100 = all killed)
[1] = tested on: EKVX NSCLC; settings: 10 µM unless noted
[2] = tested on: SN12C renal; settings: 10 µM unless noted
[3] = tested on: UO-31 renal; settings: 10 µM unless noted
[4] = tested on: TK-10 renal; settings: 10 µM unless noted
[5] = tested on: ACHN renal; settings: 10 µM unless noted
[6] = tested on: CAKI-1 renal; settings: 10 µM
[7] = tested on: CCRF-CEM leukemia; settings: 10 µM unless noted
[8] = tested on: MOLT-4 leukemia; settings: 10 µM unless noted
[9] = tested on: SR leukemia; settings: 10 µM unless noted
[10] = tested on: RPMI-8226 leukemia; settings: 10 µM unless noted
[11] = tested on: OVCAR-8 ovarian; settings: 10 µM unless noted
[12] = tested on: OVCAR-5 ovarian; settings: 10 µM unless noted
[13] = tested on: OVCAR-4 ovarian; settings: 10 µM unless noted
[14] = tested on: SK-OV-3 ovarian; settings: 10 µM unless noted
[15] = tested on: IGROV1 ovarian; settings: 10 µM unless noted
[16] = tested on: HS 578T breast; settings: 10 µM unless noted
[17] = tested on: NCI/ADR-RES ovarian; settings: 10 µM unless noted
[18] = tested on: OVCAR-3 ovarian; settings: 10 µM unless noted

Row | SMILES | growth [1] | growth [2] | growth [3] | growth [4] | growth [5] | growth [6] | growth [7] | growth [8] | growth [9] | growth [10] | growth [11] | growth [12] | growth [13] | growth [14] | growth [15] | growth [16] | growth [17] | growth [18]
1 | COc1cc(OC)c(S(N)(=O)=O)cc1C(=O)/C=C/c1ccccc1 | 77.2% | 11.3% | 33.8% | 19.9% | 27.7% | 30.2% | 15.1% | 29.2% | 8.18% (active) | 18.5% | 65.3% | 27.1% | 77.7% | 81.1% | 25.7% | 26.5% | 48.3% | –
2 | C/C(=N\NC(=S)Nc1ccc(Br)cc1)c1cc2ccccc2oc1=O | 40.6% | 35.2% | 19.5% | 42.4% | 14.9% | 9.07% (active) | 12.5% | 18.1% | 0.863% (active) | 16.3% | 5.84% (active) | 41.3% | 28.2% | 26.1% | 24.6% | 20.5% | 11.4% | –
3 | CC1(COc2ccc3ncc(C#Cc4cncc(C(=O)Nc5cc(C(C)(C)C)on5)c4)n3n2)COC1 | 41.5% | 30.4% | 26.9% | 91.6% | 30.6% | 35.4% | 39.5% | 45.6% | 34% | 47.3% | 35.5% | 55.9% | 55.6% | 61.2% | 25% | 15.1% | 22.2% | –
4 | Nc1nc(-c2cccc([N+](=O)[O-])c2)c(N=Nc2ccccc2[N+](=O)[O-])s1 | 48.7% | 1.17% (active) | -36.4% (active) | -38.6% (active) | -72.6% (active) | -27% (active) | 46.7% | 62% | 48.5% | 36.4% | 8.47% (active) | 43.5% | -2.02% (active) | -46.6% (active) | 1.09% (active) | 6.64% (active) | 16.8% | –
5 | CCCCCCNC(=O)Oc1ccc(/C(=C(\C)c2ccc(Cl)cc2)c2ccc(OCCN(C)C)cc2)cc1 | 60.5% | 69.9% | 43.6% | 88.9% | 71.5% | 70.4% | 36% | 13.4% | 2% (active) | -11.6% (active) | 84.8% | 78.1% | 74.5% | 94.4% | 44.7% | 80.6% | 62.9% | 66.4%
6 | O=C1Nc2cc(OC(F)(F)F)ccc2Oc2ccc(-c3ccnc(N4CC[C@H](O)C4)c3)cc21 | 45.9% | 7.37% (active) | 24% | 75.6% | 25.1% | 23.9% | 12.6% | 11.3% | -6.83% (active) | 17% | -14.4% (active) | 25.5% | 48.5% | 27.1% | 16.8% | 24.5% | 9.76% (active) | –
7 | CC1CCc2c(sc3nc(SCC(=O)N/N=C/c4ccc(Cl)cc4)n(-c4ccccc4)c(=O)c23)C1 (centres undefined) | 103% | 95.6% | 94.2% | 114% | 81.1% | 75.1% | 109% | 110% | 96% | 101% | 96.7% | 99.4% | 99.4% | 97.9% | 100% | 82.2% | 97.2% | –
8 | COc1ccc(-c2ccnc3c(C#N)c(Nc4ccccc4)nn23)cc1OC | 98.9% | 89.8% | 67.9% | 65.8% | 86.4% | 60.2% | 93.8% | 84.9% | 73.8% | 78.3% | 85.2% | 83.2% | 103% | 100% | 96.1% | 84% | 85.5% | –
9 | CCc1ccc(NC(=O)N[C@@H](Cc2cccc(F)c2)C(=O)N[C@@H]2C(=O)N3CCC[C@H]3C(=O)N3CCCC[C@H]3C(=O)N[C@@H](CO)C(=O)N3C[C@H](C)C[C@H]3C(=O)O[C@H]2C)c(F)c1 | 34% | 20.3% | 29.4% | 61.1% | 32.2% | 17.5% | 37.7% | 39.3% | 31.4% | 20.3% | 20.9% | 36.4% | 24.6% | 21.8% | 39.5% | 35.5% | 60.6% | –
10 | Cc1cn(-c2cc(NC(=O)c3cncc(C#Cc4cnc5ccc(O[C@H]6CCOC6)nn45)c3)cc(C(F)(F)F)c2)cn1 | 89.9% | 72% | 55.7% | 133% | 87.7% | 88.5% | 95.6% | 88.9% | 47.8% | 85.4% | 92.6% | 80.3% | 90.1% | 119% | 65.3% | 73.7% | 101% | –
11 | Cc1cn(-c2cc(NC(=O)c3cncc(C#Cc4cnc5ccc(O[C@@H]6CCOC6)nn45)c3)cc(C(F)(F)F)c2)cn1 | -9.97% (active) | -8.41% (active) | -13.3% (active) | -19.2% (active) | -93.6% (active) | 1.07% (active) | 0.641% (active) | 2.18% (active) | -35.6% (active) | -29.8% (active) | -49.7% (active) | 0.672% (active) | -33.1% (active) | -22.3% (active) | -9.41% (active) | -25.1% (active) | 40.4% | –
12 | CN1CCN(c2nc(-c3cnc4ccccc4n3)cc3ccccc23)CC1 | 84.9% | 72.6% | 63.2% | 99.9% | 84% | 64.1% | 55.6% | 54.9% | 1.45% (active) | 56.7% | 89.7% | 91.1% | 100% | 92.1% | 73.7% | 85.6% | 82.2% | –
13 | Nc1nc(-c2cccc([N+](=O)[O-])c2)c(N=Nc2cccc(Cl)c2)s1 | 41.9% | 53.2% | 33.5% | 71.7% | 48.6% | 23.2% | 36% | 26.5% | 31.4% | 46.6% | 41.4% | 64.3% | 49.2% | 42.7% | 33.8% | 55% | 38.9% | –
14 | CC(=O)c1ccc(NC(=O)COc2ccc(C3SCC(=O)N3c3ccc(Br)cc3)cc2)cc1 (centres undefined) | 94.4% | 95.1% | 84.2% | 103% | 97.6% | 89.2% | 89.9% | 96.8% | 77% | 89.6% | 97.5% | 102% | 103% | 105% | 89.7% | 100% | 92.6% | –
15 | CC(=O)Oc1ccc(CCN2C(=O)CSC2=S)cc1 | 97.3% | 69% | 76.8% | 57.9% | 93.6% | 81.6% | 57.9% | 88.2% | 68.9% | 37.6% | 103% | 97.9% | 93.8% | 113% | 103% | – | 96.4% | –
16 | O=C1Nc2ccc(Cl)cc2/C1=C/c1ccc(OCc2ccc(F)cc2)cc1 | 90.9% | 93.9% | 86.4% | 99% | 103% | 74.6% | -53.8% (active) | 93.4% | 101% | 69.8% | 98.5% | 94% | 97.5% | 101% | 100% | 101% | 80.5% | –
17 | COc1ccc(CCN2C(=O)CSC2=S)cc1OC | 103% | 93% | 83% | 55.6% | 100% | 84.6% | 63% | 88.7% | 64.6% | 32.8% | 98.6% | 104% | 100% | 99.1% | 102% | 104% | 101% | –
